PubChem BioAssay (NCI)
About 83,000 compounds went through this panel and 20% of them were active in at least one assay; those are over-represented in the sample as a whole.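 Growth was measured after 48 h exposure to one concentration of compound in 96-well plates. Values under 10 count as active.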 Unmarked numbers belong to inactive results. Activity calls are given as the source filed them.

Columns and labels:
Assay in all cases: NCI-60 one-dose screen, 48 h (100 = growth as untreated, 0 = no growth, -100 = all killed)
Details in all cases: 10 µM unless noted
HCT-15 colon = tested on: HCT-15 colon
HT29 colon = tested on: HT29 colon
SNB-75 CNS = tested on: SNB-75 CNS
SNB-19 CNS = tested on: SNB-19 CNS
U251 CNS = tested on: U251 CNS
PC-3 prostate = tested on: PC-3 prostate
SK-MEL-5 melanoma = tested on: SK-MEL-5 melanoma
UACC-62 melanoma = tested on: UACC-62 melanoma
LOX IMVI melanoma = tested on: LOX IMVI melanoma
SK-MEL-28 melanoma = tested on: SK-MEL-28 melanoma

| Structure (SMILES) | growth (HCT-15 colon) | growth (HT29 colon) | growth (SNB-75 CNS) | growth (SNB-19 CNS) | growth (U251 CNS) | growth (PC-3 prostate) | growth (SK-MEL-5 melanoma) | growth (UACC-62 melanoma) | growth (LOX IMVI melanoma) | growth (SK-MEL-28 melanoma) |
| --- | --- | --- | --- | --- | --- | --- | --- | --- | --- | --- |
| Cc1ccc(Nc2cc(=S)nc(N)[nH]2)cc1C | 104% | 94.3% | 78.1% | 90.1% | 92.1% | 90.7% | 102% | 89.2% | 105% | 101% |
| COc1ccc(NC(=O)c2sc3nc(C)c(C(=O)CCc4cccc(OC)c4)cc3c2N)cc1 | 46.7% | 67.4% | 65.7% | 73.5% | 78.3% | 79.5% | 61.9% | 63.7% | 75.4% | 83% |
| COc1cc(COC(=O)CCCCC[P+](c2ccccc2)(c2ccccc2)c2ccccc2)c(OC)c2c1OCO2 | 99.3% | 32.3% | 59.9% | 55.5% | 56.8% | 44.9% | 3.32% (active) | 46.9% | 35.6% | 51.4% |
| COc1cccc(CCC(=O)c2cc3c(N)c(C(=O)Nc4cccc(Cl)c4C)sc3nc2C)c1 | 13.8% | 10.8% | -14.5% (active) | 24.1% | 16.7% | 18.8% | 3.62% (active) | 27% | 33.1% | 44.5% |
| O=c1[nH]c2c(s1)CCCC2CN1CCCCC1 (stereo not drawn) | 107% | 95.2% | 83.8% | 110% | 102% | 91.9% | 99.8% | 113% | 95.5% | 99.3% |
| COc1ccc(C2CC(n3nnnc3-c3ccccc3)=NN2)cc1 (stereo not drawn) | 52.4% | 84.5% | 76.9% | 88.1% | 83.9% | 58.4% | 70.7% | 13.4% |  | 94.6% |
| C#CCn1cc(C=C2C(=O)NC(=S)NC2=O)c2cc(Cl)ccc21 | -23% (active) | 13.6% | 43.9% | 13.2% | 3.31% (active) | 8.39% (active) | 40.8% | 1.1% (active) |  | -26.5% (active) |
| COc1cc(-c2cc(=O)oc3cc(O)ccc23)cc(OC)c1OC | 91.3% | 95.1% | 74.5% | 95.3% | 96.7% | 71.9% | 91.4% | 88.1% | 97.1% | 99.3% |
| COc1cc2oc(-c3cccc(C(=O)Nc4ccc(Cl)cc4)c3)cc(=O)c2c(OC)c1OC | 17% | 4.57% (active) | 70.6% | 52.7% | 37.4% | 27.1% | -60.1% (active) | -9.87% (active) |  | -9.19% (active) |
| CC(C)NC(=O)N1C(=O)CCC1NNC(=O)c1ccc([N+](=O)[O-])cc1 (stereo not drawn) | 107% | 106% | 102% | 107% | 109% | 107% | 105% | 98.1% |  | 98.4% |
| COc1ccc(/C(=C\c2ccccc2)C(=O)O)cc1OC | 102% | 103% | 81.6% | 95.7% | 99.6% | 96.9% | 93% | 93% |  | 106% |
| COc1cc(C(=O)c2cnc(-c3ccc4cc[nH]c4c3)[nH]2)cc(OC)c1OC | 6.36% (active) | -21.6% (active) | 9.22% (active) | 23.1% | 10% | 18% | -63% (active) | 29.4% | 8.42% (active) | 55.9% |
| COc1cc(NCC(O)CN(CC(C)C)C2CCCC2)c2ncccc2c1 (stereo not drawn) | 84.2% | 78.3% | 103% | 101% | 79.9% | 68.8% | 93.1% | 98.9% |  | 103% |
| Cn1/c(=N/NC(N)=S)ccc2ccccc21 | 82.3% | 57.9% | 101% | 105% | 97.5% | 76.7% | 102% | 102% | 102% | 117% |
| C=Cc1cc[n+](CCCCCCCCCCCC)cc1 | 110% | 99.2% | 97.4% | 103% | 109% | 110% | 104% | 105% |  | 111% |
| CCc1c(Nc2ccc(C)cc2)[nH]c(N)nc1=S | 99.7% | 103% | 93.5% | 98.3% | 97% | 107% | 101% | 93.8% |  | 104% |
| Clc1ccc(N2N=C(c3cccc(Nc4ccncc4)c3)CC2c2ccc(Br)cc2)cc1 (stereo not drawn) | -74.7% (active) | -2.76% (active) | 79.2% | 80.8% | -41.5% (active) | 22% | 68.6% | 101% |  | -85.5% (active) |
| O=S(=O)(NCCCNc1nccc(-c2c(-c3ccccc3)nc3occn23)n1)c1ccc(Cl)cc1 | 79.8% | 47.5% | 95.6% | 97.8% | 86.6% | 72.1% | 70.3% | 68.8% |  | 90% |
| CN1CCN(C(=O)OCc2nc3c(N4CCOCC4)nc(-c4ccccc4)nc3n2C)CC1 | -59.9% (active) | -29.1% (active) | -6.43% (active) | 30.3% | -54.2% (active) | -62.3% (active) | -96.7% (active) | -95.9% (active) |  | -95.5% (active) |
| Cc1cc2nc(-c3ccccc3)c(-c3ccccc3)nc2cc1C | 98.1% | 116% | 114% | 104% | 105% | 106% | 92.4% | 85.5% |  | 105% |
| BrC(Br)(Br)c1cnc2ccccc2n1 | 31.7% | -65.1% (active) | 102% | 67.9% | 50.3% | 62.3% | 73.9% | 61.4% |  | 53.5% |
| O=C(N/N=C/c1cccnc1)c1ccccc1Nc1cccc(C(F)(F)F)c1 | 71.7% | 91.7% | 83% | 84.8% | 92.1% |  | 74.3% | 102% | 78.6% |  |
| O=C(Nc1ccc(Cl)cc1)Nc1ccc(Cl)c(Cl)c1 | 3.42% (active) | 28.6% | 51.7% | 15.9% | 8.94% (active) | 9.37% (active) | 24.1% | 5.98% (active) |  | 35.4% |
| Cn1c(=O)c2[nH]c(CCCc3nc4c([nH]3)c(=O)n(C)c(=O)n4C)nc2n(C)c1=O | 115% | 109% | 105% | 101% | 107% | 94% | 103% | 96.8% |  | 131% |
| C=CCn1c(SCC(=O)Nc2ccc(C(=O)/C=C/c3cc(OC)c(OC)c(OC)c3)cc2)nnc1-c1cc(OC)c(OC)c(OC)c1 | 0.237% (active) | -34.8% (active) | 37.2% | 40.6% | 2.63% (active) | 49.9% | 31.7% | 33.7% |  | 66.9% |
| Fc1ccc2nc3c(cc2c1)CSc1nnc(-c2ccc[nH]c2=S)n1N3 | 104% | 108% | 75.8% | 98.1% | 107% | 91.5% | 96.4% | 91.7% |  | 102% |
| COc1ccc(NC(=O)c2sc3nc(C)c(C(O)c4ccc(OC)cc4)cc3c2N)cc1 (stereo not drawn) | 16.3% | 4.97% (active) | -16% (active) | 71.2% | 25.9% | 22.6% | 9.53% (active) | 31.6% |  | 65.8% |
| CCN(CC)S(=O)(=O)c1cccc([N+](=O)[O-])c1 | 107% | 88.4% | 79.9% | 103% | 88.9% | 75.4% | 97.9% | 102% |  | 108% |
| Cc1ccc(C2CC(c3cccc(Nc4ccncc4)c3)=NN2c2ccccc2)cc1 (stereo not drawn) | -82.6% (active) | -42% (active) | -95.6% (active) | -76.8% (active) | -54.1% (active) | -66.7% (active) | -94.1% (active) | -94.9% (active) |  | -98.9% (active) |
